Measurements taken from PubChem BioAssay AID1159580 (chemical genetic matrix, 2015).
Out of some 5,500 compounds screened, about 2,000 (36%) were called active. Another 18% or so got no clear call; they are omitted. No stated cut-off is given here; in the data, active means normalized growth mostly below about 0.91 (no sharp cut-off); inconclusive means no clear call, values can overlap the other calls; inactive means mostly above about 0.92. Some of the results follow.

Experiment: chemical genetic growth profiling, strain panel (AID 1159580);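 further: tested at 20 µM; growth read once vehicle control cultures reached saturation at 30 °C; 1 = growth at the plate median or of vehicle wells; lower values mean less growth of the strain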
Conditions: growth OD

Measured: normalized growth

NC(Cn1ccc(=O)c(O)c1)C(=O)O (configuration not stated)
inactive: S. cerevisiae deletion strains, locus YJR075W, strain HOC1, hits give low values 1.01 | S. cerevisiae deletion strains, locus YKL009W, strain mrt4, hits give low values 1.01 | S. cerevisiae deletion strains, locus YKL068W, hits give low values 0.993 | S. cerevisiae deletion strains, locus YKL085W, strain MDH1 (second series), hits give low values 0.993 | S. cerevisiae deletion strains, locus YKL085W, strain MDH1, hits give low values 0.993 | S. cerevisiae deletion strains, locus YKL160W, strain elf1, hits give low values 1.04 | S. cerevisiae deletion strains, locus YKL190W, strain CNB1, hits give low values 1.01 | S. cerevisiae deletion strains, locus YKR001C, strain vps1, hits give low values 0.991 | S. cerevisiae deletion strains, locus YKR026C, strain gcn3, hits give low values 1.03 | S. cerevisiae deletion strains, locus YKR091W, strain srl3, hits give low values 1.01 | S. cerevisiae deletion strains, locus YLL001W, strain dnm1, hits give low values 0.981 | S. cerevisiae deletion strains, locus YLL026W, hits give low values 1.01 | S. cerevisiae deletion strains, locus YLL041C, strain sdh2, hits give low values 1.01 | S. cerevisiae deletion strains, locus YLR027C, strain aat2, hits give low values 1.01 | S. cerevisiae deletion strains, locus YLR039C, strain RIC1, hits give low values 1.04 | S. cerevisiae deletion strains, locus YLR058C, strain SHM2, hits give low values 1.01 | S. cerevisiae deletion strains, locus YLR102C, strain apc9, hits give low values 0.988 | S. cerevisiae deletion strains, locus YLR113W, strain HOG1, hits give low values 1.03 | S. cerevisiae deletion strains, locus YLR221C, strain rsa3, hits give low values 1 | S. cerevisiae deletion strains, locus YLR258W, strain gsy2, hits give low values 1.03 | S. cerevisiae deletion strains, locus YLR262C, strain YPT6 (second series), hits give low values 0.977 | S. cerevisiae deletion strains, locus YLR262C, strain YPT6, hits give low values 1.03 | S. cerevisiae deletion strains, locus YLR268W, strain sec22, hits give low values 0.962 | S. cerevisiae deletion strains, locus YLR320W, strain mms22, hits give low values 0.981 | S. cerevisiae deletion strains, locus YLR330W, strain CHS5, hits give low values 1.01 | S. cerevisiae deletion strains, locus YLR342W, strain FKS1 (second series), hits give low values 1.06 | S. cerevisiae deletion strains, locus YLR342W, strain FKS1, hits give low values 1.03 | S. cerevisiae deletion strains, locus YLR357W, strain rsc2, hits give low values 0.986 | S. cerevisiae deletion strains, locus YLR370C, strain arc18, hits give low values 1.03 | S. cerevisiae deletion strains, locus YLR371W, strain rom2, hits give low values 0.995 | S. cerevisiae deletion strains, locus YLR384C, strain iki3, hits give low values 1.03 | S. cerevisiae deletion strains, locus YLR418C, strain cdc73, hits give low values 0.994 | S. cerevisiae deletion strains, locus YML016C, strain PPZ1, hits give low values 1.02 | S. cerevisiae deletion strains, locus YML032C, strain rad52, hits give low values 0.965 | S. cerevisiae deletion strains, locus YML120C, strain ndi1, hits give low values 1.01 | S. cerevisiae deletion strains, locus YML124C, strain tub3, hits give low values 0.995 | S. cerevisiae deletion strains, locus YMR058W, strain fet3, hits give low values 1.01 | S. cerevisiae deletion strains, locus YMR078C, strain ctf18, hits give low values 0.982 | S. cerevisiae deletion strains, locus YMR125W, strain sto1, hits give low values 1.04 | S. cerevisiae deletion strains, locus YMR129W, hits give low values 1.01 | S. cerevisiae deletion strains, locus YMR205C, strain PFK2, hits give low values 1.01 | S. cerevisiae deletion strains, locus YMR223W, strain ubp8, hits give low values 1.01 | S. cerevisiae deletion strains, locus YMR231W, strain pep5, hits give low values 1.02 | S. cerevisiae deletion strains, locus YMR263W, strain SAP30, hits give low values 1.01 | S. cerevisiae deletion strains, locus YMR307W, strain GAS1, hits give low values 1.02 | S. cerevisiae deletion strains, locus YNL067W, strain RPL9B, hits give low values 1.01 | S. cerevisiae deletion strains, locus YNL071W, strain lat1, hits give low values 1.02 | S. cerevisiae deletion strains, locus YNL128W, strain TEP1, hits give low values 1.01 | S. cerevisiae deletion strains, locus YNL153C, strain GIM3, hits give low values 1.01 | S. cerevisiae deletion strains, locus YNL183C, strain NPR1, hits give low values 0.974 | S. cerevisiae deletion strains, locus YNL209W, strain ssb2, hits give low values 1.03 | S. cerevisiae deletion strains, locus YNL233W, strain BNI4, hits give low values 1.02 | S. cerevisiae deletion strains, locus YNL248C, strain rpa49, hits give low values 1.04 | S. cerevisiae deletion strains, locus YNL250W, strain rad50, hits give low values 0.978 | S. cerevisiae deletion strains, locus YNL271C, strain bni1, hits give low values 0.984 | S. cerevisiae deletion strains, locus YNL298W, strain CLA4, hits give low values 0.987 | S. cerevisiae deletion strains, locus YNL307C, strain MCK1, hits give low values 0.997 | S. cerevisiae deletion strains, locus YNL322C, strain KRE1 (second series), hits give low values 1.02 | S. cerevisiae deletion strains, locus YNL322C, strain KRE1, hits give low values 1.01 | S. cerevisiae deletion strains, locus YNR049C, strain mso1, hits give low values 1.02 | S. cerevisiae deletion strains, locus YNR052C, strain pop2, hits give low values 0.992 | S. cerevisiae deletion strains, locus YOL006C, strain TOP1, hits give low values 1.01 | S. cerevisiae deletion strains, locus YOL012C, strain htz1 0.622 | S. cerevisiae deletion strains, locus YOL147C, strain pex11, hits give low values 0.985 | S. cerevisiae deletion strains, locus YOR001W, strain rrp6, hits give low values 0.969 | S. cerevisiae deletion strains, locus YOR061W, strain CKA2, hits give low values 1.03 | S. cerevisiae deletion strains, locus YOR069W, strain VPS5, hits give low values 1.01 | S. cerevisiae deletion strains, locus YOR070C, strain gyp1, hits give low values 1.03 | S. cerevisiae deletion strains, locus YOR080W, strain dia2, hits give low values 1.01 | S. cerevisiae deletion strains, locus YOR083W, strain WHI5, hits give low values 0.982 | S. cerevisiae deletion strains, locus YOR106W, strain vam3, hits give low values 1.02 | S. cerevisiae deletion strains, locus YOR136W, strain idh2, hits give low values 0.996 | S. cerevisiae deletion strains, locus YOR144C, strain elg1, hits give low values 0.985 | S. cerevisiae deletion strains, locus YOR184W, strain ser1, hits give low values 0.99 | S. cerevisiae deletion strains, locus YOR231W, strain MKK1, hits give low values 1.02 | S. cerevisiae deletion strains, locus YOR265W, strain rbl2, hits give low values 1.02 | S. cerevisiae deletion strains, locus YOR270C, strain vph1, hits give low values 1.07 | S. cerevisiae deletion strains, locus YOR290C, strain snf2, hits give low values 1.04 | S. cerevisiae deletion strains, locus YOR316C, strain cot1, hits give low values 0.988 | S. cerevisiae deletion strains, locus YPL051W, strain arl3, hits give low values 1.03 | S. cerevisiae deletion strains, locus YPL055C, strain LGE1, hits give low values 1.05 | S. cerevisiae deletion strains, locus YPL078C, strain atp4, hits give low values 1.05 | S. cerevisiae deletion strains, locus YPL106C, strain sse1, hits give low values 1.02 | S. cerevisiae deletion strains, locus YPL240C, strain hsp82, hits give low values 1.01 | S. cerevisiae deletion strains, locus YPL241C, strain CIN2, hits give low values 1.01 | S. cerevisiae deletion strains, locus YPL256C, strain CLN2, hits give low values 1.03 | S. cerevisiae deletion strains, locus YPR119W, strain clb2, hits give low values 0.988 | S. cerevisiae deletion strains, locus YPR141C, strain kar3, hits give low values 0.993 | S. cerevisiae deletion strains, locus YPR163C, strain tif3, hits give low values 0.987 | S. cerevisiae deletion strains, locus YPR167C, strain met16, hits give low values 0.99 | S. cerevisiae deletion strains, strain wtn01, hits give low values 0.991 | S. cerevisiae strains, strain wild type, hits give low values 1.03
